The panel holds about 83,000 compounds, 20% with a hit somewhere; the sample as a whole holds those more often.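 96-well plates, one dose, 48 hours. Percent growth reported; active if below 10.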 Values without a mark were called inactive. The source made the active and inactive calls.

This assay has as its system MDA-MB-468 breast. Kind of assay: NCI-60 one-dose screen, 48 h (100 = growth as untreated, 0 = no growth, -100 = all killed). The conditions noted are these: 10 µM unless noted.
In the case of `CN(CCOc1ccc(CC2SC(=O)NC2=O)cc1)c1ccccn1` (stereo not given), the growth was 100%.
`O=C(Nc1cccnc1Nc1ccccc1)c1cn(Cc2cccc(Oc3ccccc3)c2)nn1`: the growth was 69.9%.
In the case of `N#Cc1c(-c2cccc([N+](=O)[O-])c2)nc(SCC(=O)c2ccc(Cl)cc2)[nH]c1=O` it was 110%; in that of `Cn1ccnc1C(=O)/C=C/c1ccc(CC(=O)Nc2ccccc2)cc1`, -12.9% (active).
For the compound `CC(C)/C(=N/O)c1ccccc1`, the growth is 105%.
For `COc1cc(C(=O)c2c(-c3ccccc3)oc3c(OC)cccc23)cc(OC)c1OC` the value was 18.4%; for `Cc1ccc(Nc2nc(N)nc(Nc3ccc4ccccc4c3)n2)cc1`, 20.2%.
In the case of `CC1CCCN(CCCCCOc2ccc3oc4ccc(Cl)cc4c(=O)c3c2)C1` (stereo not given) it was 68.7%; in that of `Cc1cc(NCCCCNc2ccnc3cc(Cl)ccc23)nc(Nc2ccc(C(=O)N3CCCCC3)cc2)n1`, -42.3% (active).
As to `CCCCOCCOCCOCc1cc2c(cc1Br)OCO2`, the growth was 102%.
In the case of `C#CCOC(=O)[C@]1(C)CCC[C@]2(C)[C@H]3C[C@H]4C(C(C)C)=C[C@]3(CC[C@H]21)[C@@H]1C(=O)CCC(=O)[C@@H]14` it was 78%.
For `COc1ccc(C2C(c3nn[nH]n3)=C(N)Oc3c2ccc2ccccc32)cc1` (stereo not given) the value was 43.8%; for `Cc1ccc2c(c1)Oc1nc(N)c(C#N)c(N)c1C2Sc1ccc(F)cc1` (stereo not given), -72.6% (active); for `Cn1c(N)c(N=O)c(=O)[nH]c1=O`, 115%.
For `CCC1(/C=N/NC(N)=S)NC(=O)NC1=O` (stereo not given), the growth is 106%.
In the case of `CC(C(=O)n1cc(-c2ccccc2)c(-c2ccccc2)c1)c1ccccc1` (stereo not given) it was 104%; in that of `COc1cc2c3c(c4c5ccccc5[nH]c4c2c(OC)c1OC)C(=O)N(O)C3=O`, 32.7%.
For `Cn1cnc2c1c(=O)n(CCC(=O)Nc1ccc(F)cc1)c(=O)n2C` the value was 113%; for `Cc1cnc(/C=N\NC(N)=S)c2cccc(N)c12`, -27.7% (active); for `COc1cc(C2C3CC4CCCC[C@H]4N3[C@@]3(C(=O)Nc4cc(Cl)ccc43)C2C(=O)c2nc3ccccc3[nH]2)cc(OC)c1OC` (stereo not given in full), 52.8%.
For `O=C(Cn1c(C(=O)c2ccccc2)nc2ccccc21)c1ccc(F)cc1` the value was 35.1%; for `CCOC(=O)c1cc(C(=O)c2cc(OC)c(OC)c(OC)c2)n2nc(C)ccc12`, 37.4%; for `COc1cc(/C=C/c2cc(O)c3cc(C(C)=O)c(=O)oc3c2)cc2c1O[C@]1(C)CC[C@@H](O)C(C)(C)[C@H]1C2`, 65%.
Take `Cc1cc2c(C(C)C)c(O)c(O)c(C=NCCCCC(=O)O)c2c(O)c1-c1c(C)cc2c(C(C)C)c(O)c(O)c(C=NCCCCC(=O)O)c2c1O`: the growth is 35.4%.
For `Cc1ccsc1C(=O)CC(=O)C(F)(F)C(F)(F)C(F)(F)F` the value was 112%.
For `CC(C)CCCC(=O)O` the value was 90.8%; for `C=CCn1c(SCC(=O)Nc2ccc(C(=O)/C=C/c3ccc(Cl)cc3)cc2)nnc1-c1cc(OC)c(OC)c(OC)c1`, 79%; for `COc1cc(C2CC(=O)Nc3c2ccc2ccccc32)cc(Br)c1OC` (stereo not given), -34.3% (active).
Consider `CCOC(=O)c1c(C)nc2c(c1N)/C(=C/c1ccc(OC)cc1)C(=O)N2Cc1ccccc1`, for which the growth is 66.7%.
For `Clc1nc(Cl)c2ncn(CC3(Cn4cnc5c(Cl)nc(Cl)nc54)COC3)c2n1` the value was -60.7% (active); for `CC(C)C1=NOC(=O)C1=Cc1cn(-c2ccccc2)nc1-c1ccc(Cl)cc1`, 86.7%.
In the case of `CC(C)CSc1nc(NN)c(C#N)c(-c2ccccc2)n1` it was 98.2%; in that of `CCCCN(CCCC)CCCCCCCCC(O)c1cc2ccccc2c2ccccc12` (stereo not given), 29.1%; in that of `C#CC[C@@H]1C[C@]2(C)[C@H]3CC=C4[C@H]5[C@@H](C)[C@H](C)CC[C@]5(C(=O)NCCCCCCCCN)CC[C@@]4(C)[C@]3(C)CC[C@H]2C(C)(C)[C@H]1OC(C)=O`, 62.4%.
In the case of `CN1CCN(Cc2ccc(NC(=O)c3cncc(C#Cc4cnn5cccnc45)c3)cc2C(F)(F)F)CC1` it was 25.4%; in that of `CCCNNC(=O)c1ccc(CNC(=O)/C=C/c2ccccc2)cc1`, 54.5% [2.5 µM].
Consider `O=C1/C(=C/c2ccccc2O)N=C2SCCCN12`, for which the growth is 99.2%.
For `CC1(C)CC[C@]23CC[C@]4(C)[C@H](CC[C@@H]5[C@@]6(C)C/C(=C/c7ccncc7)C(=O)C(C)(C)[C@@H]6CC[C@]54C)[C@H]2[C@H]1OC3` the value was 91.1%.
For `CCN(CC)Cc1cc(Nc2ccnc3cc(Cl)ccc23)ccc1OC`, the growth was 93.6%.
For `CC(=O)c1c([Si](C)(C)C)c2cc(C#N)ccn2c1C(=O)c1ccc(Br)cc1` the value was 79.9%.

The values above are taken from PubChem BioAssay (NCI).
